Screens from PubChem BioAssay.
Sm TGR inh: inhibitors of Schistosoma mansoni thioredoxin glutathione reductase. Potency, µM (doses to about 114 µM), inactives show top-dose activity change, negative = inhibition, actives largely listed as inhibitors. purified TGR, DTNB reduction, TNB absorbance 405 nm. hit rate 3% among 360,000. AID 485364. Q962Y6; further: nearly all actives have a fitted effect of over 60% in size
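TGR 20 nM + NADPH 100 uM (dispensed conc.), cpd preinc 15 min RT; start with NADPH (500 uM addition) then DTNB (15 mM addition). Kinetic TNB absorbance, 405 nm filter. Four-parameter Hill fit across titration.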
TbPYK inhibitor: inhibitors of Trypanosoma brucei pyruvate kinase; Q57TT1; hit rate 0.12% among 410,000; TbPYK enzyme, Kinase-Glo Plus ATP luminescence, 45 min; Potency, µM (doses to about 76.8 µM), inactives show at the top dose activity, negative = inhibition, hits mostly inhibitors; further: nearly all actives have a fitted effect of over 50% in size
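Activity of T. brucei pyruvate kinase was followed by Kinase-Glo Plus luminescence after the enzyme reacted 45 min at room temperature with 130 uM ADP (final) and substrate. Test compounds were added before ADP at multiple concentrations.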
AMA1 RON2 block: disrupts binding of P. falciparum AMA1 to RON2; Potency, µM (top dose mostly 58.2 µM), inactives show at the top dose activity change, negative = inhibition, usual class: inhibitors; hit rate 0.2% among 360,000; AlphaScreen AMA1-biotinylated RON2 peptide binding;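 further: 0% = vehicle wells and -100% = peptide control; nearly all actives have a fitted effect of over 45% in size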
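AMA1 (3D7) with his tag at 25 nM final met compounds first, then biotinylated RON2 peptide at 25 nM; detection used donor plus acceptor beads, 10 µg/mL apiece, read by AlphaScreen after 30 min at room temperature.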
RE007 growth inh: less growth of the S. pombe RE007 Vpr strain. S. pombe RE007 Vpr strain, BacTiter-Glo ATP luminescence, 24 h. Potency, µM (series often up to 92.2 µM), inactives show at the top dose activity change, negative = less growth, most hits filed as inhibitors. hit rate 0.21% among 360,000; active means well fitted falling curve with a large enough effect; inconclusive means small, poorly fitted or top-dose-only effect; inactive means no such curve, though single readings can be large or run the other way; further: nearly all actives have a fitted effect of over 50% in size
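Fission yeast strain RE007, carrying one chromosomally integrated HIV-1 vpr copy, was seeded at OD 0.01 in PMG+AL medium with 23 nL pinned compound. After 24 h at 30 °C and 99% humidity, viability was read by BacTiter-Glo luminescence.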
LmPK inh: blocks Leishmania mexicana pyruvate kinase activity | Q27686 | purified LmPK, Kinase-Glo ATP luminescence, 1 h | Potency, µM (top dose mostly 57.5 µM), for inactives: at the highest dose activity change, negative = inhibition, most hits filed as inhibitors | hit rate 0.37% among 290,000 | AID 1721
Target sequence (Q27686 whole entry, looked up): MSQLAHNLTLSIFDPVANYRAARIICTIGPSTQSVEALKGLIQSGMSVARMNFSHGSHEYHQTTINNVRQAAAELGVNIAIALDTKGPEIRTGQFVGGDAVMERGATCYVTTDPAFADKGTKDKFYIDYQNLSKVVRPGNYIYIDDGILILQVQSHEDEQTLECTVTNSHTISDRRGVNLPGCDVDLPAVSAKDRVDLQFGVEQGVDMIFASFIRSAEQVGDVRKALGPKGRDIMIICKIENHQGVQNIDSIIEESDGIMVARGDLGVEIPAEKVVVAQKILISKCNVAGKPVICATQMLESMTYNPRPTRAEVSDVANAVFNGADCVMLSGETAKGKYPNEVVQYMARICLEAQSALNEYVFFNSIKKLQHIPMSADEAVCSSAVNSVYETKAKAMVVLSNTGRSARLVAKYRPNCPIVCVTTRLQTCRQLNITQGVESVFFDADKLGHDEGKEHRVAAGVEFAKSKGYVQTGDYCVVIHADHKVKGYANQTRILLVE
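ATP generated from ADP (0.1 mM) and PEP (0.5 mM) by 0.1 nM LmPK over 1 h at room temperature (pH 7.2 imidazole buffer) was detected by coupled luciferase luminescence. Values were normalized to uninhibited and no-enzyme wells.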
Active calls of the source: *; ? = inconclusive; . = no result shown; [ ] = dose if it differs, or a comment. A selection: hits, their analogues and other compounds. The true share with any hit is near 3.2%. Unless noted, the call rests on the fitted dose curve; in most records, active means well fitted curve in the direction sought with a large enough effect; inconclusive means small, poorly fitted or top-dose-only effect, or another doubt; inactive means no such curve, though single readings can be large; an effect the other way counts as inactive or inconclusive. Unless noted, on the % scale 0 is the no-effect control and ±100 the full control effect; potency means the concentration at half of the fitted maximal effect.

SMILES	Sm TGR inh	TbPYK inhibitor	AMA1 RON2 block	RE007 growth inh	LmPK inh
COc1cccc(NC(=O)CCc2c(C)nc3c4cccnc4nn3c2C)c1	2%	-5%	.	.	.
CC(C)c1cc[n+](-c2nc([O-])sc2C=O)cc1	?	28µM*	10%	-17%	-1%
O=C1CC(N2CCC(O)(c3ccc(Br)cc3)CC2)C(=O)N1c1ccc(Cl)cc1 (stereo not drawn)	-26%	-1%	-16%	10µM*	1%
Cc1[nH]c2ccccc2c1Cc1nnc(SCC(N)=O)o1	45µM*	-8%	7%	5%	0%
CCCCN(C(=O)Cn1ncc(Cl)c(Cl)c1=O)c1c(N)n(CC(C)C)c(=O)[nH]c1=O	4.5µM*	-17%	12%	-14%	0%
S=C(NCc1ccccc1)Nc1ccc2cn[nH]c2c1	40µM*	-5%	-5%	33%	-2%
CCc1ccc(-n2nc(CO)c(C(=O)NCCCCc3ccccc3)n2)cc1	-3%	1%	.	.	.
Clc1cccc(C2CCN(Cc3nc(COc4ccccc4)no3)C2)c1 (stereo not drawn)	35µM*	0%	-4%	?	-6%
CCOC(=O)c1cc(S(=O)(=O)Nc2ccc(OC)c(Cl)c2)[nH]n1	1%	-15%	.	.	.
O=C(C=C1SCCS1)/C=C/c1ccco1	7.1µM*	-6%	?	-18%	?
COc1ccc(NC(=O)c2c(NCc3ccc(C)o3)sc3c2CCC(C)C3)cc1 (stereo not drawn)	10µM*	?	.	.	.
CCC1(C(=O)OC)NC(c2ccco2)C2C(=O)N(c3ccccc3)C(=O)C21 (stereo not drawn)	0%	-4%	7%	6%	9%
Cc1ccc(N2C(=O)CCSC23C(=O)N(Cc2ccccc2)c2ccccc23)cc1F (stereo not drawn)	2%	-2%[15.4 µM]	.	.	.
CCS(=O)(=O)c1ncc(Cl)c(C(=O)N(Cc2ccccc2)c2ccc(OC)cc2)n1	40µM*	-6%	.	.	.
Cc1ccc(Cl)cc1NC(=O)c1ccc(NC(=O)N2CCSc3ncccc32)cc1	0%	0%[15.4 µM]	.	.	.
COCCn1c(C)cc(O)c(C(c2ccccc2)N2CCN(c3ccccc3F)CC2)c1=O (stereo not drawn)	7.1µM*	-5%	.	.	.
Cc1ccc2ccc(C(Nc3ccccn3)c3ccccc3)c(O)c2n1 (stereo not drawn)	2.8µM*	-5%	75%	-4%	0%
COc1ccc(NC(=O)CSc2nc3nc(C)c(Cc4ccccc4Cl)c(C)n3n2)cc1OC	-1%	-2%	.	.	.
Cc1snnc1C(=O)NC(=S)Nc1ccccc1	8.9µM*	-4%	88%	-12%	2%
O=C(Nc1cccc(C(F)(F)F)c1)c1ccc2nc(-c3ccco3)c(-c3ccco3)nc2c1	3.5µM*	?	?	-2%	-3%
COCCn1c(C)cc(O)c(C(c2ccc(C)cc2)N2CCCCC2)c1=O (stereo not drawn)	8.9µM*	-7%	.	.	.
Fc1cc2ncn(Cc3ccccc3)c2cc1F	56µM*	-8%	4%	13%	0%
N#C/C(=C/c1ccc(N2CCCCC2)o1)C(=O)Nc1ccc(Cl)cc1	?	-7%	-5%	-17%	-6%
COc1ccc(CCNC(=O)c2nc(SCc3ccccc3F)ncc2Cl)cc1OC	0%	-3%	.	.	.
CC(=O)NC(c1ccco1)c1cc(Cl)c2ccc(N3CCCCC3)nc2c1O (stereo not drawn)	10µM*	.	.	.	.
CCc1cccc(C)c1NC(=O)c1cc(S(=O)(=O)N(C)Cc2ccccc2)ccc1F	-6%	6%	.	.	.
C=C(NCc1ccccc1)c1ccccc1O	.	-8%	.	.	.
Cn1cccc1C(=O)OCc1csc(-c2ccccc2)n1	-2%	-7%	-12%	-29%	14µM*
CCOc1ccc(N2C(=O)CC(N3CCOCC3)C2=O)cc1 (stereo not drawn)	-29%	3%	1%	-6%	2%
O=C(CN1C(=O)C2C3C=CC(C3)C2C1=O)NCCN1CCCc2ccccc21 (stereo not drawn)	50µM*	2%	-24%	-19%	0%
